# Screening data: PubChem BioAssay, National Center for Advancing Translational Sciences (NCATS)
# Sampled rows, rich in hits. Any-hit rate of the full collection: about 9.3%.
# Vaccinia Venus: qHTS for Stage-Specific Inhibitors of Vaccinia Orthopoxvirus: Venus Reporter Primary qHTS | Vaccinia virus Venus reporter expression, fluorescence | Potency, µM (series often up to 36.5 µM), for the others: at the top dose activity change, negative = inhibition, actives largely listed as inhibitors | hit rate 0.46% among 330,000 | AID 720580, 2013; calls by dose curve; tested in A549 cells; further: potency means the concentration at half of the fitted maximal effect; nearly all actives have a fitted effect of over 30% in size
# Vaccinia mCherry: qHTS for Stage-Specific Inhibitors of Vaccinia Orthopoxvirus: mCherry Reporter Primary qHTS; AID 720579, 2013; Potency, µM (series often up to 36.5 µM), for the others: at the highest dose activity change, negative = inhibition, most hits filed as inhibitors; hit rate 0.63% among 310,000; Vaccinia virus mCherry reporter infection, fluorescence; calls by dose curve; tested in A549 cells; further: potency means the concentration at half of the fitted maximal effect; nearly all actives have a fitted effect of over 35% in size
# HCMV inh: qHTS Assay for inhibitors of the human cytomegalovirus (HCMV); hit rate 4.5% among 410,000; activity change, negative = inhibition, % at 57.5 µM; HFF cells, HCMV-luciferase reporter, 72 h; stronger effect = lower value; in the data active means activity change below about -60%; inconclusive means no clear call, values can overlap the other calls; inactive means above about -39%
#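 Human foreskin fibroblasts infected with luciferase-reporter HCMV at MOI 1 PFU/cell, compounds at two doses. Luciferase measured 72 h post infection; normalized to buffer-only basal and Salinomycin (10uM) controls.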
# HCV inh: qHTS Assay for Inhibitors of Hepatitis C Virus (HCV). Huh7.5.1 HCVcc-Cre infection, luciferase reporter, 44 h. Potency, µM (doses to about 41.8 µM), for the others: at the top dose activity change, negative = inhibition, actives largely listed as inhibitors. hit rate 3.4% among 340,000; further: potency means the concentration at half of the fitted maximal effect
#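 Cells (1,000/well) were plated 4 h before compound, then infected with HCVcc-Cre virus (~0.5 moi). After 44 h further culture, infection was read as luciferase luminescence following a 15 min substrate incubation at room temperature.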
# Sm TGR block: qHTS Assay for the Inhibitors of Schistosoma Mansoni Peroxiredoxins. Schistosoma mansoni thioredoxin glutathione reductase (TGR), Q962Y6. hit rate 3% among 360,000. purified TGR, DTNB reduction, TNB absorbance 405 nm. Potency, µM (doses to about 114 µM), inactives show top-dose activity change, negative = inhibition, actives largely listed as inhibitors; further: potency means the concentration at half of the fitted maximal effect; nearly all actives have a fitted effect of over 60% in size
#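 First, TGR (20 nM dispensed) and NADPH were mixed with compound. Second, a 15 min room-temperature incubation followed. Third, further NADPH and then DTNB were added to start the reaction. Finally, TNB absorbance was monitored kinetically.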
# FMDV inh: High Throughput Screening for Foot and Mouth Disease Virus Antivirals; Potency, µM (series often up to 57.9 µM), for the others: at the top dose activity change, negative = inhibition, usual class: inhibitors; hit rate 1.2% among 410,000; FMDV antiviral cell-based qHTS; AID 1159524, 2015; calls by dose curve; tested in HEK293T cells; further: read-out not given here; potency means the concentration at half of the fitted maximal effect; nearly all actives have a fitted effect of over 45% in size
# The depositor's hits bear a star; i = inactive; u = inconclusive; x = no result shown; + = active, no number; [ ] = dose if it differs, or a comment. Unless noted, the call rests on the fitted dose curve; in most records, active means well fitted curve in the direction sought with a large enough effect; inconclusive means small, poorly fitted or top-dose-only effect, or another doubt; inactive means no such curve, though single readings can be large; an effect the other way counts as inactive or inconclusive. On the % scale 0 is the no-effect control and ±100 the full control effect.
SMILES,Vaccinia Venus,Vaccinia mCherry,HCMV inh,HCV inh,Sm TGR block,FMDV inh
CC1CCc2c(sc3ncnc(SCC(=O)N(C)C4CCS(=O)(=O)C4)c23)C1 (stereo not drawn),x,x,+,-14%,x,-6%
CCOc1ccc(NC(=O)C(c2ccccn2)N(C(=O)CCl)c2ccc(OC)cc2)cc1 (stereo not drawn),7%,-19%,12,8%,45µM*,13%
CCN(CC)c1ncnc2scc(C3COc4ccccc4O3)c12 (stereo not drawn),-16%,i,u,11µM*,-1%,u
CC(=O)OCc1cc2cccc(C)c2[nH]c1=O,5%,-6%,38,19%,0%,-8%
CCNC(=S)Nc1c(C)n(C)n(-c2ccccc2)c1=O,x,x,-31,10%,-29%,-8%
CC1NC(=O)c2cccnc2-n2c1nc1ccccc1c2=O (stereo not drawn),-3%,-16%,-7,x,x,-6%
O=C(CCc1nc2ccccc2c(=O)[nH]1)Nc1nc(-c2cccs2)cs1,-1%,-8%,x,u,-10%,-1%
CC(=O)Nc1ccc(N/C(C)=C/C(=O)c2cccnc2)cc1,-11%,4%,-61*,0%,5%,10%
O=C(O)c1ccccc1-c1nc2ccccc2[nH]1,-4%,-3%,-26,11%,-10%,28%
COc1ccc(S(=O)(=O)n2nc(OC(C)=O)cc2N(C(C)=O)C(C)=O)cc1,u,i,14,5%,22µM*,-14%
C[C@]12CCC3C(CC[C@H]4C[C@@H](O)CC[C@]34C)[C@H]1C=CC2=O (stereo partly drawn),u,u,0,-11%,x,20µM*
CC1(C)Cc2c(ccc3ccccc23)C(c2cc3ccccc3oc2=O)=N1,x,x,-25,u,11%,-11%
COc1ccc(NC(=O)c2ccc3ccccc3n2)cc1S(=O)(=O)N1CCCCC1,-5%,-15%,99,5.6µM*,u,12%
O=S(=O)(c1ccc(Cl)c(NC(=S)N/N=C/c2ccc(O)cc2)c1)N1CCOCC1,u,u,-83*,u,-22%,u
C/C(=N\NC(=O)CSc1nc2ccccc2o1)c1cccc(O)c1,x,x,-33,9%,15%,-6%
COC(=O)CCCC1=CC2=CC(=O)C(C)(OC(=O)c3cccs3)C(=O)C2=CN1Cc1ccccc1 (stereo not drawn),-3%,7%,-4,-11%[8.37 µM],-3%,0%
Cc1cc(C(=O)CN2C(=O)NC(c3ccccc3)(c3ccccc3)C2=O)c(C)n1Cc1ccccc1,u,-16%[1.46 µM],-18,-48%,-9%,-19%
FC(F)(F)c1cc(C(F)(F)F)c2ccc(N/N=C/c3ccccc3)nc2n1,-24%,x,18,3%,-12%,-9%
CC(Sc1nc2ccccc2c(=O)n1C)C(=O)N(C)C1CCCCC1 (stereo not drawn),-24%,-10%,-79*,u,3%,u
O=C(CSc1nnc(-c2ccccc2)n1-c1ccc(Cl)cc1)NNC(=S)Nc1ccccc1,-12%,-16%,u,u,-6%,-16%
O=C(Nc1ccc(S(=O)(=O)Nc2ccc(Cl)cc2)cc1)C1CCCO1 (stereo not drawn),x,x,-24,22µM*,5%,2%
CCc1cccc2c(=O)c(C(=O)NCCN3CCOCC3)c[nH]c12,x,x,15,10µM*,1%,3%
CC[C@H](C)/C=C(C)/C=C/C1=CC2=CC(=O)[C@]3(C)OC(=O)[C@@H](C(C)=O)[C@@H]3C2=CO1,8%,-10%,20,-3%,14µM*,-21%
COc1ccccc1CCNC(=O)C(=O)NCC1OCCN1S(=O)(=O)c1ccc2c(c1)OCCO2 (stereo not drawn),-14%,i,62,u,-13%,u
Cc1ccc(-c2csc(C(C)(O)c3cccc(F)c3)n2)cc1C (stereo not drawn),-2%,-29%,-5,x,x,-20%
SMILES,Vaccinia Venus,Vaccinia mCherry,HCMV inh,HCV inh,Sm TGR block,FMDV inh
CC(=O)c1cccc(NS(=O)(=O)c2cccc(S(=O)(=O)c3ccc(Br)cc3)c2)c1,-13%,-25%,u,x,13µM*,u
COc1ccccc1NC(=O)c1cccs1,x,x,20,u,8%,19%
O=C(NCCCN1CCN(c2ccccc2F)CC1)c1ccc2nc(CCc3ccccc3)oc2c1,-15%[7.34 µM],-12%[7.34 µM],-101*,x,u,u
O=C(c1cnn(-c2ccccc2)c1)c1ccccc1O,-3%,-2%,41,-29%,4%,0%
COc1cc(C2CC(=O)N3CN(Cc4ccco4)CSC3=C2C#N)ccc1OCc1ccccc1 (stereo not drawn),15%,-12%,112,u,0%,0%
CCN(CC(=O)Nc1c(C(=O)OC)[nH]c2ccc(Cl)cc12)c1ccc2c(c1)OCO2,u,x,-20,11µM*,0%,-10%
O=C(Nc1nccs1)C1CC(=O)N(CCc2ccc(F)cc2)C1 (stereo not drawn),-14%,-12%,-62*,9%,-2%,-14%
O=C(CC(c1ccc(F)cc1)c1ccco1)N1CCCC1 (stereo not drawn),-13%,-28%,-6,12%,14µM*,4%
O=C1NC(=Nc2cccc(Cl)c2)SC1Cc1cccc(Cl)c1Cl (stereo not drawn),-16%,-4%,-78*,-25%,8%,x
CCC1CN(C(=O)Nc2ccc(C(=O)O)cc2)c2cc(Cl)ccc2O1 (stereo not drawn),-11%,-7%,-16,x,-1%,-8%
CCC1Sc2ccc(S(=O)(=O)CCC(=O)NCc3ccco3)cc2NC1=O (stereo not drawn),x,x,-31,-21%,32µM*,u
COc1ccccc1C1=NNC(=Nc2cccc(S(=O)(=O)N(C)C)c2)SC1,-13%,u,-80*,13µM*,6%,u
O=[N+]([O-])/C(C(=C(Cl)Cl)N1CCOCC1)=C1\NCCO1,10µM*,16µM*,13,1%,-1%,5%
O=C(c1ccc(NS(=O)(=O)c2cccc(F)c2)cc1)N1CCCCC1,x,x,-73*,-6%,2%,-8%
Cc1ccc2c(c1)/C(=N/OS(=O)(=O)c1ccccc1)CCS2,x,x,43,-1%,x,-3%
C=CCN1C=C2C(=O)C(C)(OC(=O)C3CCCC3)C(=O)C(c3ccccc3)=C2C=C1CCCC(=O)OC (stereo not drawn),2%,-2%,5,6%,u,-8%
O=C(CSc1nnc(Cc2ccccc2)o1)NCc1ccco1,x,x,55,4%,45µM*,17%
CCOc1ccc(C2C(C(=O)Nc3ccccc3)=C(C)N=c3s/c(=C/c4cccc(OCC(=O)O)c4)c(=O)n32)cc1 (stereo not drawn),6%,-6%,-17,0%,8%,-3%
CCSc1nnc(NC(=O)C2CCN(S(=O)(=O)c3cc(C(F)(F)F)ccc3Cl)CC2)s1,-2%,-10%,u,u,89µM*,u
CC1(C(=O)Nc2cccc(Oc3ccccc3)c2)CCN1Cc1cccc2c1OCO2 (stereo not drawn),-5%,i,-1,x,x,u
